Bioassay records as filed in PubChem BioAssay.
Compounds with a hit are over-represented: about 3.8% of the library has one in this group of screens.
HT1080 IDH1KD tx = HT-1080 IDH1 knockdown cell toxicity (counter line). HT-1080 IDH1 knockdown viability, ATP luminescence, 48 h. Potency, µM (doses to about 46.1 µM), actives largely listed as cytotoxic. actives 2% (n = 360,000)
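CellTiter-Glo luminescence after 48 h compound exposure at 37 degrees C of IDH1-knockdown HT-1080 cells in 5% FBS RPMI. %Activity scaled between DMSO wells and cell-free media wells, with curves fitted and assigned curve classes.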
S2 tox = reduces viability in counter-screen for ATXN expression inhibitors. actives 0.49% (n = 400,000). S2 cells (HEK-293 line with an ATXN2-luciferase reporter) viability, CellTiter-Fluor protease fluorescence, 24 h. Potency, µM (highest dose often 56.7 µM), most hits filed as cytotoxic. AID 651635; also: nearly all actives have a fitted effect of over 40% in size
ATXN2 expr inh = inhibitors of ATXN2 expression; actives 0.72% (n = 360,000); HEK-293 ATXN2-luciferase reporter, luminescence, 24 h; Potency, µM (titrated, usually from 57 µM), hits mostly inhibitors; also: nearly all actives have a fitted effect of over 55% in size
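qHTS (up to 57 uM final) was run with 24 h compound exposure of reporter cells at 37 °C. Each well was multiplexed: SteadyGlo luminescence measured ATXN2-luciferase expression after a fluorogenic Gly-Phe-AFC viability readout (25 uM final).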
HT1080NT lethal = kills 2HG-producing HT-1080-NT fibrosarcoma cells; HT-1080-NT fibrosarcoma viability, CellTiter-Glo ATP luminescence, 48 h; Potency, µM (highest dose often 46.1 µM), most hits filed as cytotoxic; actives 1.6% (n = 360,000);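 also: NT is the 2HG producing partner of a matched IDH1 knockdown line; nearly all actives have a fitted effect of over 55% in size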
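Read-out is CellTiter-Glo luminescence after 10 minutes at room temperature, following 48 hours' compound treatment of HT-1080-NT cells (750 cells/well, RPMI, 5% FBS, 37 degrees C).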
TGFb inhibitor = blocks TGF-b signaling; HepG2 CAGA-GFP TGF-b/SMAD3 reporter, GFP fluorescence, 18 h; TGF-beta stimulated, 500 pg/mL final; Potency, µM (titrated, usually from 46.1 µM), most hits filed as inhibitors; actives 1.2% (n = 410,000); AID 588855; also: nearly all actives have a fitted effect of over 65% in size
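Per well, imaged GFP fluorescence of HEPG2 CAGA-GFP cells gives the signal; cells get compound, then TGF-beta (500 pg/mL final), 18 h at 37 degrees C; %Activity versus -TGF-beta and +DMSO controls.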
HepG2 tox = counter-screen for TGF-b inhibitors: cytotoxicity in HepG2 cells | HepG2 CAGA-GFP viability, ATP luminescence, 18 h | Potency, µM (series often up to 46.1 µM), usual class: cytotoxic | actives 0.76% (n = 410,000)
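CellTiter-Glo luminescence gave cytotoxicity after 18 hours at 37 degrees C. The cells were HepG2 CAGA-GFP in 1% FBS DMEM, stimulated with 500 pg/mL TGF-beta after compound addition. %Activity was normalised to no-cell wells (complete cell-killing) and DMSO (no toxicity), and curves were fitted and classified.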
A number is an active result; i = inactive; ? = inconclusive; nt = no result given; ! = not active in a repeat. Calls follow the shape of the dose curve; as a rule, active = well fitted curve in the direction sought with a large enough effect; inconclusive = small, poorly fitted or top-dose-only effect, or another doubt; inactive = no such curve, though single readings can be large; an effect the other way counts as inactive or inconclusive.

SMILES	HT1080 IDH1KD tx	S2 tox	ATXN2 expr inh	HT1080NT lethal	TGFb inhibitor	HepG2 tox
COc1cc(C(=O)OCCN2CCOCC2)cc(OC)c1OC	i	i	i	i	i	i
COc1cc(NC(=O)c2ccc(Cl)cc2Cl)ccc1-c1cc2ccccc2oc1=O	?	i	i	?	13µM	11µM
CC[C@H](C)[C@@H](CN[C@H](C)CNC)NCCC(c1ccccc1)c1ccccc1	?	31.6µM	?	?	?	22.4µM
Cc1[nH]n(-c2cccc3ccccc23)c(=O)c1C=Nc1ccc2[nH]c(=O)[nH]c2c1	i	i	i	i	i	i
CC(=O)Nc1sc2c(c1-c1nc3ccccc3s1)CCN(C(C)C)C2	12µM	?	5.3µM	12µM	?	i
Cc1ccc(C)n1-c1nnc(N2CCCC(C(=O)NCc3ccc(F)cc3)C2)s1 (stereo not drawn)	nt	i	i	nt	i	i
Cc1cc(C)c2c(N)c3cccc(C)c3nc2n1	9.2µM	nt	13µM	10µM	?	i
CCCc1nn2c(=O)cc(COC(=O)c3ccc(NC(=O)c4cccs4)cc3)nc2s1	nt	nt	nt	nt	11µM	i
CCCCc1ccc(Nc2nc(CCC)cc(=O)[nH]2)cc1	?	nt	?	21µM	?	i
O=C(N/N=C/c1cc(Cl)ccc1O)c1ccncc1	4.1µM	i	?	6.5µM	?	13µM
O=C(NC1CCN(Cc2ccccc2)CC1)c1cccc(S(=O)(=O)Nc2ccc(SC(F)F)cc2)c1	i	i	?	?	11µM	i
COc1ccc(CC(N)c2csc(NC(=O)Nc3ccccc3C(C)(C)C)n2)cc1 (stereo not drawn)	?	nt	?	?	?	i
Cc1c(Cl)cccc1-n1nnc(-c2nc(-c3ccc4c(c3)OCO4)no2)c1C	nt	nt	nt	nt	nt	i
C=C(C)CNC(=S)NNC(=O)c1ccco1	?	i	i	2µM	?	i
COc1ccc(OC)c(C2C3=C(COC3=O)Nc3cc4c(cc32)OCO4)c1 (stereo not drawn)	0.52µM	?	i	0.65µM	?	i
CN1CCN(c2nc(-c3ccccc3O)nc3ccccc23)CC1	i	i	i	i	i	i
COc1cc2cc(NC(C)=O)cc(NCc3ccccc3)c2cc1OC	i	i	i	i	i	i
CN(C)CC(C)(C)CNS(=O)(=O)c1ccc(Cl)c(Cl)c1	16µM!	i	i	i	i	i
COc1cc(OC)c(C2=NOC(C(=O)NCc3cccs3)C2)cc1Cl (stereo not drawn)	4.6µM	i	i	4.1µM	i	i
CC(C)N1C(=O)S/C(=C/c2ccc(Sc3nc4ccccc4[nH]3)o2)C1=O	?	i	?	i	20µM	i
O=C(Nc1ccc(F)cc1)C(c1ccccc1)N1CCN(c2ccncc2)CC1 (stereo not drawn)	i	nt	nt	i	nt	nt
Cc1cccc2sc(NNC(=O)c3cc(-c4cccs4)nc4ccccc34)nc12	20.6µM	?	?	?	?	i
CCCCn1c(=N)n(CCCOc2ccc(F)cc2)c2ccccc21	nt	nt	nt	nt	15.8µM	12.6µM
CCCCNC(=O)c1cccc2c(=O)c(C)c(-c3ccccc3)oc12	i	i	i	i	i	i
O=C1CS(=O)(=O)N(Cc2cccc(F)c2)c2ccc(Br)cc21	?	i	i	?	?	i
SMILES	HT1080 IDH1KD tx	S2 tox	ATXN2 expr inh	HT1080NT lethal	TGFb inhibitor	HepG2 tox
CCCc1ccc(-c2cc(C(=O)NN3CCOCC3)c3ccccc3n2)cc1	?	i	i	i	i	i
CCN(CCC(=O)Nc1ccc(Br)c(C)c1)Cc1ccccc1	?	i	i	15µM	i	i
Cc1ccc(CN2CC(C(=O)Nc3ncc(C)s3)CC2=O)cc1 (stereo not drawn)	i	i	16µM	i	?	i
O=c1oc2ccc(F)cc2cc1-c1nc(-c2cccs2)no1	nt	nt	nt	nt	i	i
Cc1cc(C)c(C)c(OCCNCc2ccccc2)c1	15µM	?	i	?	i	i
CN(Cc1ccccc1)C(=O)c1ccc(NC(=O)Cc2cccc([N+](=O)[O-])c2)cc1	i	i	i	i	i	i
CCOC(=O)c1ccc2c(c1)n(CC)c(/C=C/N(C)c1ccccc1)[n+]2CC	?	i	i	6.5µM	i	i
